{
  "source": "PubChem BioAssay",
  "note": "Values without a mark were called inactive. The rule behind the calls is not given here.",
  "data": [
    {"biological_target": "Botulinum neurotoxin type A (Clostridium botulinum) (UniProt P0DPI0)", "sequence (P0DPI0 whole entry, looked up)": "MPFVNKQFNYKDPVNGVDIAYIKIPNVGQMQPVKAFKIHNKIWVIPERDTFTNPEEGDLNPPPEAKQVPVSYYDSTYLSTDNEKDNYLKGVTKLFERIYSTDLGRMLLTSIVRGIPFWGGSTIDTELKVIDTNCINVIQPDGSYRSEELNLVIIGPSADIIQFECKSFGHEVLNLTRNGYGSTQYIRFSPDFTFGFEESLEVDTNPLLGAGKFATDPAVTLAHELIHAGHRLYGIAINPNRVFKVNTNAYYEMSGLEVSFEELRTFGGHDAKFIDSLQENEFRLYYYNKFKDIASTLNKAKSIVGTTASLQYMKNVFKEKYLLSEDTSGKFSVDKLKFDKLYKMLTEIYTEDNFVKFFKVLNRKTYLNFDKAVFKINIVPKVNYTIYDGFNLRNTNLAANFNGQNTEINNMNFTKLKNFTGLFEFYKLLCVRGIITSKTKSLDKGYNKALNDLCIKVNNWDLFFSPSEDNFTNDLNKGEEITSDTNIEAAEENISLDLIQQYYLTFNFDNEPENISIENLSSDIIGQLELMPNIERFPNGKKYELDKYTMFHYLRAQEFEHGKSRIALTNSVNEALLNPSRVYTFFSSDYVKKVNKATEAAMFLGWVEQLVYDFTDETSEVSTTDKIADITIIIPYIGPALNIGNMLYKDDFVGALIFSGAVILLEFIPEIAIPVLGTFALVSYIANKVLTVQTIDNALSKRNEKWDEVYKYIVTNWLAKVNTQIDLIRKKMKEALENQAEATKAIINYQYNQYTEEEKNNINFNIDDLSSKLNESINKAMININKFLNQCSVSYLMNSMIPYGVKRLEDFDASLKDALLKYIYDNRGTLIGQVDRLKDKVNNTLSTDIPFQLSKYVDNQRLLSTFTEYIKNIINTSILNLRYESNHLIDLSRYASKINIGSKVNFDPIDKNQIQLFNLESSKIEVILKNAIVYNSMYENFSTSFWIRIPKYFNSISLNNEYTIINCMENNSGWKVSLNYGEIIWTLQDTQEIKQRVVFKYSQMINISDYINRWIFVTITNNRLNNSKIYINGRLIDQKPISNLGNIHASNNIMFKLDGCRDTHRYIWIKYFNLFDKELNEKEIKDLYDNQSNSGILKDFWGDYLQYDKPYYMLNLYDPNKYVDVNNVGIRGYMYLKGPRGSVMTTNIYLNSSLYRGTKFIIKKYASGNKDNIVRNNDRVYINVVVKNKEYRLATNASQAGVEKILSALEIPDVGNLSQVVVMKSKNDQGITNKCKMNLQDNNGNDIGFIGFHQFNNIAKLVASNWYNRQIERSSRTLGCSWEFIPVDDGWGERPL", "test": "BoNT/A light chain protease inhibitors, biochemical, multiplex microsphere flow cytometry, validation set (AID 588460)", "details": "at 10 µM, stronger effect = higher value", "units": {"inhibition": "%"}, "values": [
      {"smiles": "CC(=Nc1ccccc1)C1=C(O)CCCC1=O", "inhibition": -0.9},
      {"smiles": "CCC(=O)Oc1ccc(/C(CC)=C(\\CC)c2ccc(OC(=O)CC)cc2)cc1", "inhibition": 0.1},
      {"smiles": "COc1ccc(CN2CCC(=O)NC2=O)cc1", "inhibition": -0.1},
      {"smiles": "OC[C@H]1O[C@@H](n2cnc3c(NC4CCCC4)ncnc32)[C@H](O)[C@@H]1O", "inhibition": 0.2},
      {"smiles": "COc1ccc(OC)c(-n2c(Cn3c(-c4ccccn4)nc4ccccc43)n[nH]c2=S)c1", "inhibition": -0.4},
      {"smiles": "Cc1ccc2[nH]c3c(c2c1)CN(C(=O)CN1CCSCC1)CC3", "inhibition": 3.7},
      {"smiles": "O=C(c1ccc(Cl)cc1)C1CCCN(Cc2ccc(Oc3ncccn3)cc2)C1", "note": "(stereo unspecified)", "inhibition": -1.2},
      {"smiles": "CN(C)C(=O)C12CCC(C)(c3nc4ccccc4nc31)C2(C)C", "note": "(stereo unspecified)", "inhibition": -1.5},
      {"smiles": "C#CCN1C(=O)C(O)(CC(=O)c2ccc(OC)c(OC)c2)c2ccccc21", "note": "(stereo unspecified)", "inhibition": -1.3},
      {"smiles": "Cc1ccc(S(=O)(=O)Nc2ccc(S(=O)(=O)Nc3cc(C)nc(C)n3)cc2)cc1", "inhibition": 0.6},
      {"smiles": "O=P(c1ccccc1)(c1ccccc1)c1nc(-c2ccc(Cl)cc2)oc1N1CCOCC1", "inhibition": -1.2},
      {"smiles": "CC1(C)CC(C(CC(=O)N2CCCC2)Cc2ccccc2)CCO1", "note": "(stereo unspecified)", "inhibition": 0.6},
      {"smiles": "CC12CN3CC(C)(CN(C1)C3c1ccc(Br)cc1O)C2", "note": "(stereo unspecified)", "inhibition": -1.2},
      {"smiles": "Cc1nc2sccn2c(=O)c1CCN1CCC(=C(c2ccc(F)cc2)c2ccc(F)cc2)CC1", "inhibition": -0.2},
      {"smiles": "CC(=O)OC(CC(=O)O)C[N+](C)(C)C", "note": "(stereo unspecified)", "inhibition": 0},
      {"smiles": "Cc1ccc(S(=O)(=O)NC(=O)Nc2cc(C)ccc2F)cc1", "inhibition": -0.1}
    ]}
  ]
}
